Bioassay records: PubChem BioAssay, Broad Institute
The list is not random: actives were taken first. Their share in the collection is about 2.8%.
CDK5 inh = inhibitors of human CDK5/p35 kinase | Recombinant CDK5/p35, ADP-Glo luminescence, 60 min | inhibition, % at 10 µM | actives 0.01% (n = 330,000) | AID 488839;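 active means highest replicate inhibition of at least 50% and at least 75% of replicates reaching 50%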;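 further: plate controls were DMSO neutral control for no effect and GW8510 at 10 µM for full effect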
dFosB activator = activators of mouse delta FosB homodimer; P13346; AID 493131; activation, % at 25 µM; actives 0.99% (n = 340,000); purified delta FosB, TAMRA-CDK5 oligo fluorescence polarization; percent of positive-control signal above neutral wells;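 active means mean activation above about 17%, with every replicate also reaching it, limit read from the data, passing the limit was not always enough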
PvdQ inh = P. aeruginosa PvdQ acylase inhibition; purified PvdQ acylase, fluorescence plate reader; inhibition, % at 10 µM; actives 0.063% (n = 340,000); in the data active means inhibition above about 30%, passing the limit was not always enough;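 further: 0% = vehicle neutral wells and 100% = reference inhibitor wells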
PglD DTNB = PglD (C. jejuni) enzyme inhibition; purified PglD enzyme, DTNB colorimetric CoA detection; inhibition, % at 12.5 µM; actives 0.098% (n = 360,000); AID 602405; in the data active means inhibition above about 16%, passing the limit was not always enough
FGF22 binding = FGF22 (human) thermal shift binding; activity (Tm shift, normalised), % at 9.99 µM; actives 1.5% (n = 340,000); recombinant FGF22 thermal shift, SYPRO orange fluorescence; percent of sucrose octasulfate shift, DMSO zero; AID 651658;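 active means mean Tm shift, scaled 0 neutral to 100 positive control, at about 1.3% or above, every replicate too, limit read from the data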
Target sequence (Q9HCT0 whole entry, looked up): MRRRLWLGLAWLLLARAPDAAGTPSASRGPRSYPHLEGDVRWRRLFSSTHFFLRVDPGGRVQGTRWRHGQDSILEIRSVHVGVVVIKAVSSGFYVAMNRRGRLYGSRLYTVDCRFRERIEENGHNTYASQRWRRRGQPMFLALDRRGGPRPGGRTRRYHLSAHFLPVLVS
SIRT5 block = inhibitors of human sirtuin-5 desuccinylase; Purified SirT5, succinyl-peptide AMC, trypsin-coupled fluorescence; inhibition, % at 15 µM; actives 1.1% (n = 330,000); AID 652115; in the data active means inhibition above about 15%
Target sequence (Q9NXA8 whole entry, looked up): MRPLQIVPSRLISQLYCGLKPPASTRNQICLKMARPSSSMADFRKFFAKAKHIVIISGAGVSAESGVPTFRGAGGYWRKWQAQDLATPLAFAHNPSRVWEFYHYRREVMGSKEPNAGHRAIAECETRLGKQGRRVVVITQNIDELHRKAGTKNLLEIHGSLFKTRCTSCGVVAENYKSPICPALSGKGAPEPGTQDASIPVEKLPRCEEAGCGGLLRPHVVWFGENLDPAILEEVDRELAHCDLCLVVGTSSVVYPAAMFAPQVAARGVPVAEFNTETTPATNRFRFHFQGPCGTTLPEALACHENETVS
Active calls of the source: *; · = not tested or not shown.

SMILES	CDK5 inh	dFosB activator	PvdQ inh	PglD DTNB	FGF22 binding	SIRT5 block
O=C(c1ccc(F)cc1)N1CC(=O)N2[C@H](C1)[C@@H](c1ccc(-c3ccccc3)cc1)[C@@H]2CO	·	·	·	·	·	-1.4
C[C@H]1CN([C@@H](C)CO)C(=O)c2cc(-c3ccccc3F)cnc2O[C@@H]1CN(C)Cc1ccccc1	·	·	·	0.1	0.1	-1.1
CC1(C)CC(NCCN2CCN(C3=CC(=C(C#N)C#N)CC(C)(C)C3)CC2)=CC(=C(C#N)C#N)C1	-1.8	-12.4	-4.3	·	44.7*	-4.0
CCc1ccc(NC(=O)CSc2ccc(-c3ccco3)nn2)cc1	0.1	-0.7	-10.2	·	43.1*	-0.2
Cc1cc(C)c(NC(=O)CSc2nc3ncc(Br)cc3[nH]2)c(Cl)c1	0.2	69.1*	7.5	-1.2	0.0	-4.1
Cc1ccc2nc(NC(=O)C3CCN(S(=O)(=O)c4cccs4)CC3)sc2c1	-1.8	32.7*	-14.7	0.1	·	·
O=C(CC1CC1)N1CC2(C1)[C@H](c1ccccc1)[C@@H](CO)N2C(=O)c1cnccn1	·	·	·	·	·	-0.7
COc1cc(NC(=O)CSc2ncnc3scc(-c4ccccc4)c23)c(C(=O)O)cc1OC	-2.3	-11.4	-1.3	·	43.1*	-3.3
O=S(=O)(c1cccc2cccnc12)N1CCN(c2ccccc2)CC1	-2.1	-5.7	-16.7	-0.8	0.9	-0.4
O=C1c2cccc3cc([N+](=O)[O-])cc(c23)C(=O)N1CCN1CCCC1	0.0	58.4*	-13.9	3.9	-0.2	1.1
Cc1noc(C)c1NC(=O)N(C)C[C@@H]1Oc2ccc(NS(C)(=O)=O)cc2CC(=O)N([C@H](C)CO)C[C@@H]1C	·	·	·	-1.2	0.0	·
COc1ccc2[nH]c(CN3CCN(C(C)C)C(CCO)C3)c(C)c2c1 (stereo not drawn)	-1.2	-4.1	-14.1	0.1	0.1	-1.6
CCN(C(=O)CSc1nnc(NCc2ccccc2)s1)C1CCS(=O)(=O)C1 (stereo not drawn)	-2.4	-3.9	-17.9	2.5	42.9*	-2.9
CCOC(=O)c1ccc(NC(=O)CSc2nc3sc(C(=O)O)c(C)c3c(=O)[nH]2)cc1	-3.1	-12.3	-3.9	·	43.0*	4.7
COc1c(Cl)cc(Cl)cc1/C=N/NC(=O)c1nnn(-c2nonc2N)c1CN1CCC(C)CC1	·	-1.5	-0.9	-4.9	0.0	1.6
COC(=O)c1ccccc1NC(=O)Nc1cccc(C)n1	0.5	-1.1	-9.4	-1.3	43.1*	-2.1
Cc1sc2nc(SCC(=O)O)[nH]c(=O)c2c1C	-5.0	2.7	-6.9	·	43.2*	-3.1
COc1ccc2c3c(n(C)c2c1)[C@H](CO)N(C(=O)C1CCCC1)CC31CN(C)C1	·	·	·	·	-0.1	-3.0
CC(C)NC(=O)Nc1ccc2c(c1)C(=O)N([C@@H](C)CO)C[C@H](C)[C@@H](CN(C)CC1CCCCC1)OCCCC[C@@H](C)O2	·	·	·	3.1	-0.1	1.3
C[C@@H]1CN([C@@H](C)CO)C(=O)c2cccc(NC(=O)c3ccc(-c4nccs4)cc3)c2O[C@H]1CN(C)S(=O)(=O)c1ccc(F)cc1	·	·	·	-2.2	-1.1	11.7
c1ccc([C@H]2CN3C(=N2)Sc2ccccc23)cc1	0.3	1.4	-3.0	0.8	45.2*	0.0
COc1cc(CCC(=O)OCC(N)=O)cc(OC)c1OC	-0.7	1.2	-0.1	·	43.5*	-0.1
CCOC(=O)C1=C(CS(=O)(=O)c2ccccc2)NC(=O)NC1c1ccccc1 (stereo not drawn)	-1.5	-0.4	0.3	10.5	·	·
c1ccc(Oc2ncnc3ccccc23)cc1	0.3	2.3	-15.1	-7.3	43.1*	·
C[C@@]12C(=O)Nc3ccc(Cl)cc3C(=O)N1[C@H]1c3cc(Cl)ccc3OC[C@@H]1[C@@H]2c1ccccc1	-2.9	2.9	-13.2	0.6	-0.1	·
SMILES	CDK5 inh	dFosB activator	PvdQ inh	PglD DTNB	FGF22 binding	SIRT5 block
O=C(Nc1ccc(F)c(Cl)c1)Nc1cnccn1	-0.7	2.8	-3.4	·	44.3*	-2.2
COc1ccc(N(C(=O)c2snc(C(N)=O)c2N)C(C(=O)NCc2ccccc2)c2ccc(F)cc2)c(OC)c1 (stereo not drawn)	-2.4	24.8*	-9.4	-3.1	-0.1	·
O=C(C[C@H]1CC[C@@H]2[C@H](COC[C@H](O)CN2C(=O)c2ccccc2)O1)Nc1ccc(-c2ccccc2)cc1	·	·	·	-1.5	·	5.3
CC(C)(C)N(Cc1ccccc1)C(=O)c1ccc(Br)o1	1.1	-6.9	-8.9	2.4	0.0	19.4*
Cc1noc(C)c1NC(=O)N[C@H]1C=C[C@H](CC(=O)Nc2ccc(-c3ccccc3)cc2)O[C@H]1CO	·	·	·	-1.2	0.0	6.4
COc1ccccc1NC(=O)Cn1c(O)c(N=NC(=O)c2ccccc2O)c2ccccc21	-1.8	69.9*	-6.5	-3.8	0.3	-3.7
CCCNC(=O)[C@H]1[C@H](CO)[C@H]2Cn3c(cccc3=O)[C@H]2N1C(=O)C1CC1	·	·	·	·	·	-4.1
CC(C)NC(=O)N(C)C[C@H]1Oc2ncc(C#CCC3CCCC3)cc2C(=O)N([C@H](C)CO)C[C@@H]1C	·	·	·	4.9	-0.3	1.4
Cc1ccnc(NC(=O)CN(C)S(=O)(=O)c2cccc3nsnc23)c1	-2.7	-3.5	-11.6	3.4	·	·
O=C(C[C@H]1CC[C@@H]2[C@H](COC[C@@H](O)CN2Cc2ccccc2F)O1)N[C@H]1CCN(Cc2ccccc2)C1	·	·	·	-1.4	0.1	23.0*
COc1cccc(-c2ccc3c(c2)[C@@H]2[C@@H](CCN2S(=O)(=O)c2ccccc2F)[C@@H](CO)N3C)c1	·	·	·	-4.2	-0.2	4.5
Cc1ccc(C(=O)CSc2nc(C(C)C)nc3ccccc23)cc1	1.1	-5.3	-4.4	1.6	0.1	-1.4
COCC(=O)Nc1ccc2c(c1)C(=O)N(C)C[C@@H](OC)[C@H](C)CN(C(=O)c1cnccn1)[C@H](C)CO2	·	·	·	-2.2	0.2	-5.7
C[C@H](CO)N1C[C@H](C)[C@H](CN(C)C(=O)Cc2ccccn2)Oc2ncc(-c3ccc(F)cc3)cc2C1=O	·	·	·	7.3	-0.3	-5.8
C[C@@H]1CN([C@H](C)CO)C(=O)Cc2cc(N(C)C)ccc2O[C@@H]1CN(C)S(=O)(=O)c1cn(C)cn1	·	·	·	-4.4	0.0	-2.5
O=C(C[C@@H]1C=C[C@H](NC(=O)c2ccccc2)[C@H](CO)O1)NCCc1ccncc1	·	·	·	0.4	0.7	-0.2
COC(=O)CSc1ncnc2c1cnn2Cc1ccccc1	-0.6	2.8	-14.1	9.9	·	·
NCc1cc2c3c(c1)CCCN3CCC2	1.3	40.2*	-2.7	-1.8	0.2	1.4
COc1ccc(-c2ccc(NCCN3CCOCC3)nn2)cc1OC	-2.7	3.2	-10.6	1.3	0.1	15.6*
O=C(O)CCCN1C(=O)c2ccc(Oc3cccc([N+](=O)[O-])c3)cc2C1=O	-0.1	2.1	4.6	1.3	0.4	0.8
OC[C@@H]1[C@@H](c2ccc(/C=C/c3ccccc3)cc2)[C@H]2CN(Cc3ccncc3)CCCCN12	·	·	·	6.5	-0.2	-2.3
O=S(=O)(c1cccc(NC(=S)N2CCN(c3ccc(F)cc3)CC2)c1)C(F)F	0.9	-1.2	-2.9	·	0.1	30.0*
